Only some compounds are listed: those with a hit (about 2.2% of all), similar ones and a draw of the others.
ANO1 block: mouse TMEM16A channel inhibition, primary screen; HEK293 TMEM16A/YFP iodide influx fluorescence, ionomycin; normalized B-score (activity score, 25-100; higher = stronger inhibition) at 10 µM; 310,000 tested, 1.2% active; AID 588511;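 active means ratio plate-corrected score three or more library SD toward inhibition, starting fluorescence score within five deviations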;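 further: score derived from kinetic fluorescence span divided by baseline fluorescence per well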
NTR1 agonist: NTR1 (human) agonism; 330,000 tested, 0.17% active; activation, % at 20 µM; NTR1-U2OS beta-arrestin-GFP spot imaging, agonist mode; AID 493036;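 active means activation at or above 40% of the spot to cytoplasm intensity ratio, with at least 20 cells analyzed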;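 further: 0% = DMSO without peptide and 100% = 100 nM NTR1 peptide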
M1 PAM parental: counter-screen for M1 PAMs: effect in parental CHO-K1 cells. 360,000 tested, 0.02% active. activation, % at 3 µM. ATP EC20, Fluo-8 calcium fluorescence; 0% at ATP EC20, 100% at ATP max;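 active means activation above the run cutoff, the mean activation of all test compounds plus 3 SD, cut at about 40% in these data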;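 further: peak over basal fluorescence ratio in a 140 s read after ATP addition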
ANO1 activ: activates or potentiates the mouse TMEM16A chloride channel. B-score at 10 µM. 340,000 tested, 0.3% active. HEK293 TMEM16A/YFP-H148Q/I152L, iodide quench fluorescence; active compounds read low. Q8BHY3;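 active means fluorescence-ratio B-score plate-corrected deviation score at least 3 library SD below zero, with starting fluorescence score within 5 deviations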;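 further: channel opened by trigger with iodide after compound preincubation; score built on the fluorescence ratio of max minus min over baseline; more negative score means more quench and so TMEM16A activation or potentiation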
CHO-K1 Ca ag: M1 agonist counterscreen hit in parental CHO-K1 cells. 360,000 tested, 0.48% active. Fluo-8 calcium fluorescence; scaled to maximal ATP response, vehicle zero. activation, % at 3 µM; in the data active means activation above about 15%;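 further: untransfected CHO-K1 host cells lacking M1 receptor as counterscreen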
CHO-K1 Ca antag: M1 antagonist counterscreen hit in parental CHO-K1 cells; 360,000 tested, 0.6% active; ATP-induced calcium, Fluo-8 fluorescence; AID 602250; inhibition, % at 3 µM;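 active means inhibition above a per-plate cutoff, the plate's mean sample inhibition plus 3 SD, cut at about 24% in these data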;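 further: 0% = DMSO plus EC80 ATP and 100% = DMSO alone without ATP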
TMEM16A reconf: re-confirmation of mouse TMEM16A chloride channel inhibitors | shares compounds with ANO1 block | HEK293 TMEM16A/YFP-H148Q, iodide quench fluorescence; ionomycin added to raise cell calcium | inhibition, % at 10 µM | 2,300 tested, 39% active | AID 652189;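 active means mean duplicate percent inhibition, scaled so buffer wells are 0 and the reference blocker 100, over three buffer SD above buffer mean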
TMEM16A Ca cntr: calcium mobilization counter-screen hit for TMEM16A inhibitor series. calcium response (% of ionomycin), % at 10 µM. AID 652231. 2,300 tested, 2% active. TMEM16A/YFP HEK293, Fluo4 calcium mobilization. shares compounds with ANO1 block;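 active means duplicate-averaged calcium signal over 20% of the ionomycin maximum, relative to buffer baseline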;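 further: each well's signal is peak minus trough fluorescence divided by its pre-addition baseline; 0% = buffer wells and 100% = ionomycin wells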
YFP-HEK293 quench: counter-screen for TMEM16A inhibitors: effect in parental YFP-HEK293 cells | 2,300 tested, under 10 active | iodide YFP quench, ionomycin | shares compounds with ANO1 block | YFP ratio F(max-min)/F0 at 10 µM;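 active means yellow fluorescent protein signal ratio exceeding the buffer control mean by over 5 SD of those controls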;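 further: ratio is mean of duplicate wells from kinetic YFP trace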
ClC-1 rat inh: blocks the rat ClC-1 voltage-dependent chloride channel; shares compounds with ANO1 block; CHO ClC-1-YFP, iodide influx fluorescence quench; iodide control reads 0, buffer control 100; ratio percent, % at 10 µM; 2,300 tested, under 10 active; AID 652236;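 active means duplicate-mean ratio percent above the mean of iodide-only control wells, which defines zero, plus 5 of their SD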;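 further: higher percent means stronger block of ClC-1 iodide influx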
Target sequence (P35524 whole entry, looked up): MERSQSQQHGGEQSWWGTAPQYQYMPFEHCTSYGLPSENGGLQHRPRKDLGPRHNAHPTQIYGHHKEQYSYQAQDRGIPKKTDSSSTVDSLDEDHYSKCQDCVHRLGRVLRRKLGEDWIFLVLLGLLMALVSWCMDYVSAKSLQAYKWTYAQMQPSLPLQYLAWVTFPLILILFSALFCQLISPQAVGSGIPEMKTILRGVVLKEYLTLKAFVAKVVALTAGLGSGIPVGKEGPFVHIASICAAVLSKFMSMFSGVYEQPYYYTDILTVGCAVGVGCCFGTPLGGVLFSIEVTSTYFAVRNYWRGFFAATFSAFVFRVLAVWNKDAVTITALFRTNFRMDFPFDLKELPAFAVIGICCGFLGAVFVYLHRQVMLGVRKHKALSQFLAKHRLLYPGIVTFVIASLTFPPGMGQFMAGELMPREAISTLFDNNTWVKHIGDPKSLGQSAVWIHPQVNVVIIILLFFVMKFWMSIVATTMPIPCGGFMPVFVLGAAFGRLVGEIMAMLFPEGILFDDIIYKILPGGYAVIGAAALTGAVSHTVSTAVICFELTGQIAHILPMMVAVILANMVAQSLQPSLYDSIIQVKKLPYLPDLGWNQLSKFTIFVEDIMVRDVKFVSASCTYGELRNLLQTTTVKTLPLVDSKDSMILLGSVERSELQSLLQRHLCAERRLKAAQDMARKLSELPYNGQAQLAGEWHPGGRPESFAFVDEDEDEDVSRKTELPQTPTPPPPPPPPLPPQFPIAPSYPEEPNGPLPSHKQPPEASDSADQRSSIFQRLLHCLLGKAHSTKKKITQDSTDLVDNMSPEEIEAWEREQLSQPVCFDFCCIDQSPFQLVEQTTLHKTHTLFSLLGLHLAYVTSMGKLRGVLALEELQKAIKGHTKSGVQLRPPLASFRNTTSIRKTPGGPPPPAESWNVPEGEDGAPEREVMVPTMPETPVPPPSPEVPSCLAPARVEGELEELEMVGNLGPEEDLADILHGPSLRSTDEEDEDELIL
* = called active by the depositor; i = inactive; · = no result shown.

SMILES	ANO1 block	NTR1 agonist	M1 PAM parental	ANO1 activ	CHO-K1 Ca ag	CHO-K1 Ca antag	TMEM16A reconf	TMEM16A Ca cntr	YFP-HEK293 quench	ClC-1 rat inh
C[C@H](NC(=O)c1nc[nH]c1C(=O)N[C@@H](Cc1ccccc1)C(=O)OCc1ccccc1)C(=O)OCc1ccccc1	i	20.4	14.0	i	1.3	-17.2	·	·	·	·
CC(C)CSc1oc(-c2ccco2)nc1S(=O)(=O)c1ccccc1	i	4.6	16.1	i	-0.3	-4.2	·	·	·	·
CCNC(=S)NNC(=O)c1cc(-c2cccc(OCC)c2)nc2ccccc12	25*	-0.4	16.5	i	5.1	-15.3	i	i	-1.07	-5.0
S=C(NCC1CCCO1)N1CCN(c2nc(-c3ccccc3)cs2)CC1 (stereo not given)	25*	4.3	-3.4	i	9.6	-0.2	18.5%*	i	-1.41	-2.5
Cc1cc(Cl)ccc1C(O)c1ncc(-c2ccc(F)cc2)[nH]1 (stereo not given)	·	·	15.9	·	4.4	-13.7	·	·	·	·
O=C1CCCN2N=C(SCC(=O)Nc3ccc(Cl)cc3)SC2=N1	i	0.3	6.1	i	12.9	-3.6	·	·	·	·
COc1ccc(NC(=O)C2CCN(Cc3cnn(-c4ccccc4)c3-n3cccc3)CC2)cc1OC	i	0.7	17.4	i	-0.3	-4.7	·	·	·	·
Cc1ccc(NC(=O)CC2Oc3ccc(C)cc3NC2=O)c(C)c1 (stereo not given)	i	1.0	-10.7	i	-0.1	-8.2	·	·	·	·
CC(C)NC(=O)C1(C)CCCN1C(=O)c1ccccc1Br (stereo not given)	·	·	6.0	·	0.1	10.2	·	·	·	·
Cc1ccnc(Nc2nc(-c3ccc(O)c(O)c3)cs2)c1	25*	13.8	16.7	i	1.9	0.5	i	i	-0.94	-4.0
CN1C(=O)Cc2cc(S(=O)(=O)NCc3cccs3)ccc21	i	0.3	10.3	i	4.2	0.0	·	·	·	·
Cc1cccc(Oc2cnn(C(C)(C)C)c(=O)c2Cl)c1	25*	2.6	13.2	i	1.5	-2.7	i	i	-0.942	-16.5
CC1CCC(C(C)C)C(OC(=O)Cn2c(-c3ccc(Br)cc3)[n+](C)c3ccccc32)C1 (stereo not given)	i	31.5	19.8	i	2.6	6.5	·	·	·	·
COC(=O)C1=C(C)N(CCCC(=O)O)C(=O)NC1c1ccc(-c2ccccc2)cc1 (stereo not given)	100*	-1.5	18.9	i	0.8	-11.5	i	i	-1.31	-1.0
CCN1/C(=C/c2ccc3cc(C)ccc3[n+]2CC)Sc2ccc3sccc3c21	i	-4.0	15.5	i	1.8	-4.3	·	·	·	·
CCCCN(C(=O)c1ccc(S(=O)(=O)N(C)c2ccccc2)cc1)c1c(N)n(CCC)c(=O)[nH]c1=O	·	·	0.5	i	0.2	-15.2	·	·	·	·
NCC(=O)NCC(=O)NC[C@H]1O[C@@H](n2cnc3c(N)ncnc32)[C@H](O)[C@@H]1O	·	3.3	1.4	·	0.1	10.8	·	·	·	·
Clc1ccccc1CSC1=NCCCN1	100*	1.1	0.9	i	0.2	-13.8	i	i	-1.14	-11.0
c1ccc(CCNc2ncnc3ccccc23)cc1	25*	0.5	-3.4	i	10.4	32.3*	i	i	-1.03	-25.5
Cc1cc(C)n(CC(=O)c2ccccc2)c(=O)c1C#N	100*	0.3	1.7	i	-0.1	-6.5	i	i	-0.895	-7.5
CC1C(=O)Nc2ccccc2N1C(=O)C1CC1 (stereo not given)	25*	0.0	20.4	i	0.0	-12.7	i	i	-0.914	-14.5
COc1ccccc1CNC(=O)C1(C)CCN1C(=O)Cc1ccc(-c2ccccc2)cc1 (stereo not given)	·	·	17.0	·	6.4	-8.8	·	·	·	·
CC(C)C(=O)N1CCCC1(C)C(=O)Nc1ccc(F)cc1 (stereo not given)	·	·	9.4	·	-0.2	-4.7	·	·	·	·
Cc1ccc(/C=C2\SC(=S)N(c3cccnc3)C2=O)cc1	i	7.5	10.5	i	0.3	-6.1	·	·	·	·
C[C@@H]1COc2cc(N3CC[C@H](O)C3)ccc2S(=O)(=O)N1	·	·	15.2	·	0.6	-11.8	·	·	·	·
SMILES	ANO1 block	NTR1 agonist	M1 PAM parental	ANO1 activ	CHO-K1 Ca ag	CHO-K1 Ca antag	TMEM16A reconf	TMEM16A Ca cntr	YFP-HEK293 quench	ClC-1 rat inh
Cc1ccc(SCC(=O)N(Cc2nc(-c3ccccc3)no2)C(C)C)cc1	100*	6.8	15.1	i	0.8	-15.7	i	i	-1.19	-5.0
CCC(=O)Nc1nc(-c2ccc3c(c2)CC(C)N3S(C)(=O)=O)cs1 (stereo not given)	i	2.1	10.7	i	4.3	-0.2	·	·	·	·
CCc1ccc([C@@H]2CC=C(C(=O)O)[C@H](c3ccccc3)N2S(=O)(=O)c2ccc(C)cc2)cc1	i	2.4	-9.1	i	-0.2	-10.3	·	·	·	·
CN(CC(=O)Nc1ccccc1Cl)C(=O)COC(=O)c1ccc([N+](=O)[O-])cc1Cl	i	-0.6	4.8	i	1.2	-3.1	·	·	·	·
CCCn1c(CC)nc([N+](=O)[O-])c1Sc1ccc(F)cc1	25*	5.3	-1.9	i	0.0	15.6	i	i	-0.946	-6.0
O=C(CSc1ccc(Cl)cc1)N1CCN(c2ccc(Cl)cc2[N+](=O)[O-])CC1	100*	2.8	-6.5	i	3.0	-5.5	i	i	-1.13	-2.5
COc1cccc(CNc2nc3ccccc3n2C)c1O	i	-0.5	-6.8	i	-0.1	9.9	·	·	·	·
CCn1nnc2cc(C(=O)N3CCC(C(=O)OC)CC3)ccc21	·	1.3	14.4	i	0.5	-13.8	·	·	·	·
CC(=O)c1c(C)nn(CC(O)COc2ccc3c(c2)CCC3)c1C (stereo not given)	25*	0.4	-13.4	i	7.4	-10.6	i	i	-1.07	-6.5
CC1(C(=O)NS(=O)(=O)C2CC2)CCN(C(=O)c2ccccc2C(F)(F)F)C1 (stereo not given)	·	·	-11.4	·	-0.2	8.3	·	·	·	·

Compound activity as filed in PubChem.
